Yp Topo-I inh – blocks Yersinia pestis topoisomerase I activity. Y. pestis Topo-I cleavage product accumulation, plate reader. activity, % at 10 µM. 360,000 tested, 0.064% active. AID 504884; in the data active = activity above about 50%, passing the limit was not always enough
CCHF vOTU inh – blocks the CCHF virus ovarian tumor domain protease | CCHFV vOTU protease, Pep-AMC fluorescence | inhibition, % at 11.5 µM | 370,000 tested, 0.55% active; in the data active = inhibition above about 30%; note: 0% = vehicle wells with enzyme and 100% = no enzyme wells
PrPC TRFRET – inhibitors of human cell surface prion protein PrPC; 370,000 tested, 0.43% active; TR-FRET read-out; AID 720596; inhibition, % at 13.8 µM; P04156; in the data active = inhibition above about 24%; note: 0% = median of the test wells and 100% = reference compound wells
Vc quorum ag-1 – quorum light induction in luxS cqsA deficient V. cholerae | V. cholerae BH1578 lux reporter, luminescence, 6 h | activation, % at 18.7 µM | 350,000 tested, 0.16% active | AID 588436; in the data active = activation mostly above about 9.7%, no sharp cut-off
Vc quorum ag-2 – inducers of V. cholerae quorum light production without autoinducers; shares compounds with Vc quorum ag-1; V. cholerae BH1578 lux reporter, luminescence, 6 h; activation, % at 50 µM; 620 tested, under 10 active; call rule not given here
HeLa tox – HeLa cell viability loss at 24 h. CellTiter-Glo ATP luminescence. AID 624140. activity change, negative = cytotoxicity, % at 35 µM. shares compounds with Vc quorum ag-1. 25 tested, under 10 active;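 active = signal drop with fitted half-maximal concentration at or below twice the highest valid dose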
Starred values were filed as active, the others as inactive; i = inactive; / = no result shown; + = active, no number. Most compounds without a hit are left out; they make up all but 1.1% or so of the library.

SMILES	Yp Topo-I inh	CCHF vOTU inh	PrPC TRFRET	Vc quorum ag-1	Vc quorum ag-2	others
Cc1csc(NC(=O)Cc2nn(C)c(=O)c3ccccc23)n1	0	-4	10	25*	0
S=C(c1ccc(N2CCOCC2)cc1)N1CCCCC1	1	10	-1	20*	0
O=C(COc1cccc(Cl)c1)Nc1ccccc1N1CCCCC1	7	7	-4	19	0
Cc1c(OCC(=O)N2CCC(C(=O)O)CC2)ccc2c3c(c(=O)oc12)CCCC3	9	-23	-1	-1	/
COc1ccccc1NC(=O)COC(=O)c1ccc2c(c1)OCCO2	10	-3	6	52*	7
CC1(C(=O)NS(=O)(=O)Cc2ccccc2C(F)(F)F)CCN1C(=O)C/C=C/c1ccccc1 (stereo not drawn)	8	-2	0	0	/
Cc1nn2cnnc2c(C)c1Cc1c(F)cccc1Cl	0	-17	5	165*	10
CC(C)c1nc(SCC(=O)NC2CCCC2)c2ccccc2n1	6	4	16	0	/
COc1ccccc1CCN1CCCC(CN(C)C(=O)c2ccco2)C1 (stereo not drawn)	3	-1	2	14	0
CCOC(=O)c1c(NC(=S)Nc2ccc(Cl)cc2)sc(C)c1C	11	-17	-6	12	1
Cc1ccc(C)c(-n2c(Cc3cccs3)n[nH]c2=S)c1	-3	6	3	13	0
COCCn1nnnc1CN(Cc1ccco1)Cc1cc2cc3c(cc2[nH]c1=O)OCO3	2	-24	-2	0	/
Cc1cc(F)ccc1C(O)c1ncc(-c2ccc(Oc3ccccc3)cc2)[nH]1 (stereo not drawn)	-15	4	2	-1	/
O=C(Nc1ccc(F)cc1)c1ccc(Cn2cnnn2)cc1	4	-4	5	0	/
CCN1CCN(C(=O)c2cc(-c3ccc(Cl)s3)nc3ccccc23)CC1	7	-90	6	0	/
Fc1ccc(-[n+]2nc(Nc3ccccc3)sc2-c2c3ccccc3cc3ccccc23)cc1	-25	-2	4	0	/
CCCCC(C(=O)O)C(C)CC(=O)Nc1cccc(C(=O)O)c1 (stereo not drawn)	-5	4	5	i	/
CCCNC(=O)Cc1ccsc1	-8	3	-1	12	0
CC(=O)Nc1ccc(NC(=O)c2cc([N+](=O)[O-])cc([N+](=O)[O-])c2)cc1	2	-9	-56	0	/
COc1ccccc1/C=C\C=N\NC(=O)CCn1nnc2ccccc21	17	9	0	2	/
O=C(Oc1ccc(-c2cnc3ccccc3n2)cc1)c1ccc(Br)o1	1	4	-1	0	/
C[C@H]1C2CC(OC(=O)Nc3cccc(F)c3)C(C2)[C@H]2CCCCN21 (stereo partly drawn)	/	-6	-8	/	/
NC(=O)c1cc(Br)cc(C2CCCCC2)c1O	4	-7	2	/	i
CCOc1ccc2nc(SCC(=O)NC(=O)NCc3ccco3)[nH]c2c1	-2	-3	3	32*	0
COc1ccc(S(=O)(=O)N2CCOCC2)cc1NC(=O)CSc1nnc(C2CC2)n1C1CC1	5	-1	4	41*	1
SMILES	Yp Topo-I inh	CCHF vOTU inh	PrPC TRFRET	Vc quorum ag-1	Vc quorum ag-2	others
CCOC(=O)C1CCN(S(=O)(=O)c2ccc3[nH]c(=O)c(=O)[nH]c3c2)CC1	3	-4	-1	i	/
CCOC(=O)C1=C(c2ccccc2)NC(=O)NC1c1ccc(OCC#N)c(OC)c1 (stereo not drawn)	-2	2	1	-8	/
O=C(Cc1ccc2c(c1)CCCC2)Nc1ccccc1Br	20	27	-6	427*	28
CCOc1ccc(CNC(=O)Cn2c(=O)c3cccn3c3ccccc32)cc1	-3	12	-9	25*	0
O=c1c2ccccc2nnn1CSc1nnc(-c2cccnc2)n1-c1ccccc1F	1	1	-2	12	0
Cc1cnc(C(=O)OCC(=O)Nc2ccc(Cl)cc2)cn1	-4	10	2	i	/
CCC(C)NC(=O)Cc1ccc(-c2ccccc2)cc1 (stereo not drawn)	-7	-11	0	+	i	HeLa tox=-6
COc1ccc(C2CC(c3ccccc3)=NN2C(=O)COC(=O)c2cccc(S(=O)(=O)N(C)C)c2)cc1 (stereo not drawn)	31	9	3	0	/
COCCCn1c(=S)[nH]c2ccc(N3CCOCC3)cc2c1=O	9	-12	1	12	0
O=C(Cc1cccc(NC(=O)C2CCN(C(=O)C3CCCCC3)CC2)c1)Nc1cccc(C(=O)N2CCCC2)c1	13	-8	6	2	/
COc1ccc(N2CCN(C(=O)COc3ccc4ccccc4c3)CC2)cc1	16	6	2	12	0
COc1ccccc1OCCCC(=O)Nc1nccs1	-2	-9	2	i	/
N#Cc1ccccc1NC(=O)CNc1ccccc1N1CCCCC1	-6	7	2	160*	255
O=C(/C=C/c1ccco1)NCCc1ccccc1	-7	-8	-6	i	/
CC[C@]12CCCN3CCc4c(n(c5ccccc45)[C@](O)(C(=O)OC)C1)[C@@H]32	-4	-19	2	-4	/
CN(c1ccccc1)S(=O)(=O)c1ccc(C(=O)Nc2cccc(S(=O)(=O)N3CCOCC3)c2)cc1	14	-1	10	i	/
CCC(CCC(=O)Nc1cccc(C(=O)O)c1)C(=O)O (stereo not drawn)	3	0	0	17*	1
COc1ccc(OCc2cc(C(=O)NCCCc3ccccc3)no2)c(Cl)c1	44	11	-5	/	/
CC(/C=N/NC(=O)Cc1cccn1C)=C\c1ccccc1	11	8	-10	0	/
Cc1nn(CCCC(=O)Nc2cnn(Cc3ccc(F)cc3)c2)c(C)c1[N+](=O)[O-]	-1	-6	0	0	/
CCOC(=O)CSc1nc(N)c(C#N)c(-c2cccs2)c1C#N	-3	2	6	44*	0
O=C(NCCN1CCOCC1)c1cc(-c2cccc(O)c2)on1	-6	3	0	0	/
COc1ccc(NC(=O)CN(C)C(=O)c2cccc(S(=O)(=O)N3CCN(C)CC3)c2)cc1	-13	4	-1	9	0
Nc1ccccc1C(=O)OCC(=O)N1CCc2ccccc21	-6	-28	4	i	/
Cc1cc(OC(F)F)ccc1NC(=S)NCCc1ccccc1	7	7	4	12	0
Cc1cc(C(=O)OCC(=O)Nc2c(Cl)cccc2C(F)(F)F)c(C)o1	2	-3	-1	9	1
CCOc1ccc(/C(O)=C2/C(=O)C(=O)N(CCOCCO)C2c2ccccn2)cc1 (stereo not drawn)	1	3	3	14	0
CSCCC(NC(=O)COc1ccccc1)C(=O)N(C)Cc1c(F)cccc1Cl (stereo not drawn)	24	5	-3	i	/
CCCOc1ccc(-c2nc(OC)c3ccccc3n2)cc1	12	9	-1	25*	0
CC1CCN(c2ccccc2NC(=O)c2cc3ccccc3o2)CC1	11	-3	5	97*	0
